Several values for one entry are separate records, joined by “and”; a condition that tells them apart may be missing. Equal entries are not always repeated. Activity calls are given as the source filed them. Unless noted, how the calls were made is not given here.

The values below come from PubChem BioAssay.

Experiment [1] is described as follows: liver-stage malaria parasite growth inhibition, primary screen, cell-based, HepG2, luciferase luminescence, HepG2 viability (AID 624349; in the data active means parasite load remaining mostly below about 12%, no sharp cut-off; inactive means mostly above about 10%;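 further: 100% = mean of DMSO negative control wells on the same plate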). The settings on record: P. berghei liver stage in HepG2, luciferase luminescence, concentration not given here; parasite load remaining: stronger effect = lower value; viability: measured here: HepG2 viability without parasites.
Experiment [2] in a line: Cy5 fluorescence interference with SSB-bound oligo, artefact control for HCV NS3 helicase inhibitor project, biochemical, NIH Clinical Collection, E. coli SSB (AID 743268).
The subject of experiment [3] is Hepatitis C virus NS3 helicase. In words: HCV NS3 helicase inhibitors, primary screen, biochemical, fluorescence polarization, NIH Clinical Collection (AID 743270). The following applies: NS3 helicase binding to Cy5-dT15 DNA, stronger effect = higher value, concentration not given here. In general terms: Polarisation of emitted light reports the rotation of a fluorescent probe.

In experiment [4] the target is Single-stranded DNA-binding protein (Escherichia coli (strain K12)) (UniProt P0AGE0). Kind of experiment: E. coli SSB displacement from DNA, counter-screen for HCV NS3 helicase inhibitor project, biochemical, fluorescence polarization, NIH Clinical Collection (AID 743271; in the data active means inhibition above about 28%). The settings on record: stronger effect = higher value, concentration not given here. Background: A counterscreen serves to expose hits that act by an unwanted route or on another target.

Experiment [5] can be described thus: fluorescence interference in NS3h assay format, artefact control for HCV NS3 helicase inhibitor project, biochemical, NIH Clinical Collection (AID 743272).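 Further: HCV NS3 helicase with a Cy5 labelled single stranded DNA probe.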 The following applies: fluorescence interference counterscreen, stronger effect = lower value.
Experiment [6] deals with Neuropilin-2 / VEGF-C interaction (human). In words: inhibitors of NRP2–VEGF-C binding, biochemical, microplate binding format, z-score (AID 743281). The settings on record: microplate NRP2/VEGF-C binding assay; stronger effect = lower value.
A short description of experiment [7]: stimulators of nuclear beta-catenin in C2C12, primary screen, imaging, WNT3A-conditioned medium, mouse C2C12, NPC library (AID 1117326; in the data active means nuclear beta-catenin stimulation mostly above about 4.2%, no sharp cut-off; inactive means mostly below about 10%). The settings on record: stronger effect = higher value.
Experiment [8] is described as follows: stimulators of insulin release from INS-1E, primary screen, cell-based, 5 mM glucose, NPC library (AID 1117329;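 active means compound raises insulin release from rat beta cells at 5 mM glucose, no numeric limit stated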). The following applies: rat INS-1E insulin secretion, at 10 µM, stronger effect = higher value.
The nature of experiment [9]: growth inhibition of GSK3B-pretreated HCT116 cells – cell-based, CellTiter-Glo, 0.2 to 20 µM (AID 1117336;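 active means compounds lowering colon cancer cell viability after pretreatment blocking the GSK3B kinase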). The settings on record: HCT116 viability after GSK3B inhibitor, at 20 µM, stronger effect = higher value.
A short description of experiment [10]: inhibition of endothelial tube formation, primary screen, imaging, VEGF stimulated, CD31 staining, tube area, NPC library (AID 1117340;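 active means compound that reduces growth-factor-driven endothelial tube area in a mixed cell culture, no cutoff stated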). The settings on record: VEGF-stimulated ADSC/ECFC co-culture, at 10 µM, stronger effect = higher value.
Experiment [11] in a line: glucagon-like peptide 1 release enhancers, primary assay, NCI-H716 cell line, NPC library (AID 1117341;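 active means compound raises GLP1 secretion from the human gut endocrine cells, with no numeric limit stated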). The following applies: NCI-H716 cells, at 10 µM, stronger effect = higher value.
Experiment [12] can be described thus: HCT116 colon cancer cell growth inhibition, primary screen, CellTiter-Glo luminescence, NPC library (AID 1117342;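 active means compounds that lower survival of HCT116 colon cancer cells in the luminescence readout, no numeric limit stated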). The settings on record: at 20 µM (top of the series). For orientation: Cellular ATP, detected with luciferase, serves as a proxy for viable cell number.
Experiment [13] in a line: CellTiter-Glo luminescent readout of SW480 viability loss, NPC library primary (AID 1117343;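 active means compounds that lower viability of the colon cancer cells in the luminescence readout, with no numeric limit stated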). The settings on record: CellTiter-Glo luminescence; at 20 µM (top of the series).
Experiment [14] can be described thus: decreased DLD-1 cellular survival, CellTiter-Glo luminescent readout, NPC compound collection, primary HTS (AID 1117346;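 active means compounds that lower survival of DLD-1 colon cancer cells in the luminescence readout, no cutoff given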). The settings on record: DLD-1 viability, CellTiter-Glo luminescence; at 20 µM (top of the series).

Broadly, the viability is a read-out of living cells in per cent, often relative to untreated cells. One may read the inhibition as the relative decrease from the control value, in per cent. Take `CCOc1cc(N)c(Cl)cc1C(=O)NCC1CN(Cc2ccc(F)cc2)CCO1` (stereo not given): the parasite load remaining in experiment [1] is 29.6% (inactive). Also, the viability in experiment [1] was 70.5%. The fluorescence ratio in experiment [2] is 0.99 (inactive); in [5] it was 0.95 (inactive). In addition, the results for the inhibition in [3] and in [4] were 1.19% (inactive) and 4.52% (inactive), respectively. For the same molecule, the z-score in experiment [6] was 0.948 (inactive). Also, the nuclear beta-catenin stimulation in [7] (at 10 µM) was 2.5% (inactive); in experiment [7] (stimulation, at 2 µM) it was 1.9%. Besides, the insulin secretion stimulation in [8] was -0.4% (inactive). The viability decrease in experiment [9] is 71.6% (active). Besides, in experiment [10], the tube area decrease is 5.1% (inactive). In addition, in experiment [11], the GLP1 secretion stimulation is 4.9% (inactive). Also, in [12], the inhibition of viability was 46.1% (inactive). Further, the viability decrease (inhibition) in [13] was 44.8% (inactive); in experiment [14], 24% (inactive).
`COC(=O)C1=C(C)NC(C)=C(C(=O)O[C@@H]2CCCN(Cc3ccccc3)C2)[C@@H]1c1cccc([N+](=O)[O-])c1`: the parasite load remaining in experiment [1] is 10.8% (inactive). Moreover, the viability in [1] turned out to be 55.9%. Besides, the fluorescence ratio in experiment [2] is 0.96 (inactive); in experiment [5], 0.94 (inactive). The inhibition in experiment [3] was 3.56% (inactive); in experiment [4], 5.29% (inactive). For the same molecule, the z-score in [6] is 1.67 (inactive). In addition, the nuclear beta-catenin stimulation in experiment [7] (at 10 µM) is 8.2% (inactive); in experiment [7] (stimulation, at 2 µM) it was 5.8%. Further, the insulin secretion stimulation in [8] is 1.9% (inactive). Also, in experiment [9], the viability decrease was 110% (active). The tube area decrease in experiment [10] is 52.9% (active). The GLP1 secretion stimulation in experiment [11] was -0.5% (inactive). In addition, in experiment [12], the inhibition of viability is 109% (active). Also, the viability decrease (inhibition) in [13] is 131% (active); in [14] it was 101% (active).
`CC(c1cc2ccccc2s1)N(O)C(N)=O` (stereo not given): the parasite load remaining in [1] is 58.4% (inactive) and 101% (inactive) and 41.5% (inactive). Also, the viability in experiment [1] is 101% and 79.1% and 102%. Also, the values for the fluorescence ratio in experiment [2] and in experiment [5] were 1.02 (inactive) and 1.01 (inactive), respectively. Moreover, the inhibition in experiment [3] is 2.77% (inactive); in experiment [4], -0.87% (inactive). Further, in experiment [6], the z-score was -0.124 (inactive). Besides, the nuclear beta-catenin stimulation in experiment [7] (at 10 µM) was 0.1% (inactive); in experiment [7] (stimulation, at 2 µM), 0.8%. Besides, the insulin secretion stimulation in experiment [8] is -0.1% (inactive). Besides, in experiment [9], the viability decrease was -6.5% (inactive). Further, the tube area decrease in experiment [10] is -39.9% (inactive). The GLP1 secretion stimulation in experiment [11] is -1.4% (inactive). In addition, the inhibition of viability in [12] was -15.9% (inactive). Further, the viability decrease (inhibition) in experiment [13] is 9.4% (inactive); in [14], -3.8% (inactive).
As to `CCCc1nc(C)c2c(=O)[nH]c(-c3cc(S(=O)(=O)N4CCN(CC)CC4)ccc3OCC)nn12`, in experiment [1], the parasite load remaining was 37.6% (inactive) and 31.5% (inactive) and 37.1% (inactive). Moreover, the viability in [1] was 202% and 68.7% and 126%. Besides, the fluorescence ratio in experiment [2] was 0.94 (inactive); in experiment [5], 0.93 (inactive). The inhibition in [3] is -13.3% (inactive); in [4], -1.97% (inactive). Besides, the call in experiment [6] was inactive. Further, the nuclear beta-catenin stimulation in experiment [7] (at 10 µM) was 0.1% (inactive); in [7] (stimulation, at 2 µM), -1%. The insulin secretion stimulation in [8] was -0.4% (inactive). Besides, in experiment [9], the viability decrease was -11.4% (inactive). Also, in [10], the tube area decrease is -2.1% (inactive). Besides, the GLP1 secretion stimulation in experiment [11] is 0.1% (inactive). Further, in [12], the inhibition of viability is 23.1% (inactive). Further, the viability decrease (inhibition) was 14.2% (inactive) in [13] and -13.5% (inactive) in [14].
Consider `COc1ccc(C(=O)NCc2ccc(OCCN(C)C)cc2)cc1OC`, for which, in experiment [1], the parasite load remaining was 97.5% (inactive) and 24.6% (inactive). In experiment [1], the viability is 80.4% and 69%. The fluorescence ratio in experiment [2] is 1.04 (inactive); in [5] it was 1.05 (inactive). Moreover, the inhibition in experiment [3] was 1.19% (inactive); in [4], 2.98% (inactive). Besides, in experiment [6], the z-score was -0.08 (inactive). For the same molecule, the nuclear beta-catenin stimulation in [7] (at 10 µM) is -0.3% (inactive); in experiment [7] (stimulation, at 2 µM), 1%. In experiment [8], the insulin secretion stimulation is 0.75% (inactive). In experiment [9], the viability decrease was -2.9% (inactive). For the same molecule, the tube area decrease in [10] is 4.2% (inactive). In addition, the GLP1 secretion stimulation in experiment [11] is -0.4% (inactive). In experiment [12], the inhibition of viability was 7% (inactive). Moreover, the viability decrease (inhibition) in experiment [13] was -4.6% (inactive); in [14], -7.9% (inactive).
